Bioassay records: PubChem, National Center for Advancing Translational Sciences (NCATS)
Compounds with a hit are over-represented: about 0.92% of the library has one in this group of screens.
APEX1 inh: qHTS Assay for Inhibitors of the Human Apurinic/apyrimidinic Endonuclease 1 (APE1); DNA repair nuclease/redox regulator APEX1 (Homo sapiens), P27695; recombinant APE1, TAMRA/BHQ-2 abasic DNA cleavage fluorescence; Potency, µM (highest dose often 65.8 µM), most hits filed as inhibitors; actives 0.35% (n = 350,000); further: nearly all actives have a fitted effect of over 55% in size
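APE1 at 0.75 nM preincubated 15 min at room temperature with compound. Reaction then started with 50 nM double-stranded THF-abasic substrate labelled with TAMRA/BHQ-2, and 525/598 nm fluorescence read kinetically. Activity taken as third-minus-first read difference, normalized to DMSO and NSC13755 controls.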
TDP1 inh: qHTS Assay for Inhibitors of Tyrosyl-DNA Phosphodiesterase (TDP1). recombinant TDP1, AlphaScreen DNA substrate cleavage. Tyrosyl-DNA phosphodiesterase 1 (Homo sapiens), Q9NUW8. Potency, µM (top dose mostly 130 µM), usual class: inhibitors. actives 0.28% (n = 350,000); further: nearly all actives have a fitted effect of over 40% in size
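Here, a 5' biotin and 3' phosphotyrosine-FITC DNA oligonucleotide reports Tdp1 activity: intact substrate bridges AlphaScreen beads, while cleavage leaves a 3' phosphate and drops signal. All incubations at room temperature.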
RECQ1 inh: qHTS Assay for Inhibitors of RecQ-Like Dna Helicase 1 (RECQ1); RECQ1 DNA unwinding, red fluorescence kinetic read; AID 2549, 2010; ATP-dependent DNA helicase Q1 (Homo sapiens), P46063; actives 0.54% (n = 240,000); Potency, µM (highest dose often 57.3 µM), most hits filed as inhibitors; further: nearly all actives have a fitted effect of over 30% in size
Target sequence (P46063 whole entry, looked up): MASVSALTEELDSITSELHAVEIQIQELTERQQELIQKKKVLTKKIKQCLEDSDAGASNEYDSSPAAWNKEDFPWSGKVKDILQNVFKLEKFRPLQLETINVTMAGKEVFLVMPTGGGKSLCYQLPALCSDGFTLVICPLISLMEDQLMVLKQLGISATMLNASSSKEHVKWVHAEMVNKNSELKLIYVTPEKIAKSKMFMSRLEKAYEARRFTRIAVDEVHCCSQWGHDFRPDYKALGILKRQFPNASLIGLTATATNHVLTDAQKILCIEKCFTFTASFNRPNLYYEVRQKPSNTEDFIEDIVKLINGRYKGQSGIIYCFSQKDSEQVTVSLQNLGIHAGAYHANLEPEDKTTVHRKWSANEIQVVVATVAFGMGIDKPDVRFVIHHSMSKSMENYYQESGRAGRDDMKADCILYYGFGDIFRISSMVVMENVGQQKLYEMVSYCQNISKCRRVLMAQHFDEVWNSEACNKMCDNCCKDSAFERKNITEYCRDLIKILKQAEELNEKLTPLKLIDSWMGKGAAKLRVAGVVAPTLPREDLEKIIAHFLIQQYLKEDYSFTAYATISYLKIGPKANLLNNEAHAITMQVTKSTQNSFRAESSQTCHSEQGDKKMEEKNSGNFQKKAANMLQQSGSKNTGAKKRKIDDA
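RECQ1T1 50 nM; forked duplex (20 bp + 30-nt ss tails) 200 nM, ATP 2 mM final; pH 8.0, 2 mM MgCl2, 2.5 ug/ml poly(dI-dC); 15 min compound preincubation; discontinuous kinetic read over 2 h at RT.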
FEN1 inh-1: qHTS Assay for the Inhibitors of Human Flap endonuclease 1 (FEN1) | P39748 | Recombinant FEN1 flap cleavage, fluorescence, 15 min | Potency, µM (titrated, usually from 114 µM), usual class: inhibitors | actives 0.35% (n = 390,000); further: nearly all actives have a fitted effect of over 65% in size
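Recombinant FEN1 (10 nM) was preincubated with pin-transferred compounds for 15 min at room temperature, then flap DNA substrate (50 nM final) was added. Plates were read at 0 and 15 min, and normalized concentration–response data were fitted to a four-parameter Hill equation.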
BLM inh: qHTS Assay for Inhibitors of Bloom's syndrome helicase (BLM) | actives 0.2% (n = 350,000) | AID 2528, 2010 | RecQ-like DNA helicase BLM (Homo sapiens), P54132 | Potency, µM (titrated, usually from 56.1 µM), hits mostly inhibitors | recombinant BLM DNA unwinding, fluorescence dequenching; further: nearly all actives have a fitted effect of over 35% in size
FEN1 inh-2: qHTS Assay for the Inhibitors of FEN1: Confirmatory Assay for Cherry-picked Compounds; FEN1 flap cleavage, TAMRA/BHQ2 fluorogenic DNA substrate; actives 79% (n = 880); shares compounds with FEN1 inh-1; AID 720498, 2013; Potency, µM, usual class: inhibitors; further: nearly all actives have a fitted effect of over 60% in size
Hits are given with their value; 0 = inactive; ? = inconclusive; - = no result shown. The call rests on the fitted dose curve; in most records, active means well fitted curve in the direction sought with a large enough effect; inconclusive means small, poorly fitted or top-dose-only effect, or another doubt; inactive means no such curve, though single readings can be large; an effect the other way counts as inactive or inconclusive.

SMILES	APEX1 inh	TDP1 inh	RECQ1 inh	FEN1 inh-1	BLM inh	FEN1 inh-2
O=C(NCC(c1ccco1)S(=O)(=O)c1cccs1)c1c(F)cccc1F (configuration not stated)	-	0	-	0	0	-
N#CNC(=O)c1ccc(-n2cccc2/C=C2\NC(=O)N(CC(=O)Nc3ccc(Cl)cc3)C2=O)cc1	-	-	-	-	-	24
CN1CCN(c2cccc(Nc3nn4c(=O)c5ccccc5nc4s3)c2)CC1	-	-	-	-	-	42.6
COC(=O)C1=C(C)N(c2ccc(C(=O)OC)cc2)C(=O)C1	0	0	0	0	0	-
O=C(c1ccc2c(c1)CCCC2)N1CCN(c2nc3ccc(F)cc3s2)CC1	-	0	-	0	0	-
CC[C@H](C)[C@H](NC(=O)CNC(=O)[C@H](CCCNC(=N)N)NC(=O)CNC(=O)[C@@H](NC(=O)[C@H](Cc1ccc(O)cc1)NC(=O)[C@H](Cc1c[nH]c2ccccc12)NC(=O)[C@H](C)NC(=O)[C@@H]1CCCN1C(=O)[C@H](CC(N)=O)NC(=O)[C@@H](NC(=O)[C@H](CC(=O)O)NC(=O)[C@@H]1CCCN1C(=O)[C@@H](N)[C@@H](C)O)[C@@H](C)CC)[C@@H](C)O)C(=O)N[C@@H](CCCNC(=N)N)C(=O)N1CCC[C@H]1C(=O)N[C@H](C(=O)NCC(=O)N[C@@H](CCCNC(=N)N)C(=O)N[C@@H](Cc1ccccc1)C(N)=O)C(C)C	0	0	0	-	0	-
OC1CCCN(Cc2ccc3ccc4cccc5ccc2c3c45)C1 (configuration not stated)	?	0	0	56.2µM	0	42.6
COc1ccc(Cl)c(Cn2cnc3c(cnn3C(C)(C)C)c2=O)c1	0	-	-	0	-	-
COc1ccc(-c2cc(=O)c3c(O)c(OC)c(OC)c(OC)c3o2)cc1OC	0	0	0	-	0	-
O=C(CSc1nc(-c2ccccc2)nc2c1CCCC2)c1ccc(F)cc1	-	-	-	0	0	-
O=C(N/N=C/c1ccncc1)c1cc2c(ccc3ccccc32)o1	0	-	0	0	0	-
COC(=O)c1cccc(NC(=O)c2nsc3ccccc23)c1	-	0	-	0	0	-
Cc1ccc(CNC(=O)c2ccc(-n3c(C)cc4c3CCCC4)cc2)cc1	-	0	-	0	0	-
Oc1ccc(COc2ccccc2Cl)c2cccnc12	-	0	-	-	-	-
O=C1CCc2cc(S(=O)(=O)Nc3ccccc3-c3ccccc3)ccc2N1	-	0	-	-	-	-
CC(=O)c1cccc(NC(=O)c2cc(-c3ccco3)nc3ccccc23)c1	0	-	-	0	0	-
Nc1ccc2nc(-c3cccc(-c4nc5ccc(N)cc5[nH]4)n3)[nH]c2c1	0	-	-	?	14µM	1.7
Clc1ccc(-c2nnc3sc(-c4ccc(Br)o4)nn23)cc1	0	0	0	0	0	-
Cc1cc(/C=C2\Sc3ccccc3N2C)cc(C)[n+]1CC1CCCO1 (configuration not stated)	?	0	?	50µM	0	34
COc1ccccc1/C=c1\sc2nc(-c3ccccc3OC)nn2c1=O	0	0	0	0	0	-
CC(=O)Nc1sc2c(c1-c1nc3ccccc3s1)CCOC2	-	-	-	-	-	?
CCOC(=O)c1c(CSc2ccccc2)n(C)c2cc(Br)c(OCC(O)CNC(CO)(CO)CO)cc12 (configuration not stated)	?	0	0	44.7µM	0	42.6
N#CC1=C(N)N(c2cccc(Cl)c2)C2=C(C(=O)CCC2)C1c1cc(CN2CCOCC2)cs1 (configuration not stated)	-	0	-	0	0	-
COc1ccc(/C=C/C(=O)O)cc1S(=O)(=O)Nc1ccc2c(c1)OCO2	0	-	0	0	0	-
CCCNC(=O)[C@H]1O[C@@H]1C(=O)N[C@H](C(=O)N1CCC[C@H]1C(=O)OC)[C@@H](C)CC	0	0	0	-	-	-
SMILES	APEX1 inh	TDP1 inh	RECQ1 inh	FEN1 inh-1	BLM inh	FEN1 inh-2
COc1ccc(/C=C2\C(=O)NC(=S)N2C(=O)c2ccc(C)cc2)cc1	0	?	0	?	25.1µM	75.7
COc1ccc2c(=O)n3nc(Nc4cccc(N5CCN(C)CC5)c4)sc3nc2c1	-	-	-	-	-	?
COc1cc2nc(N3CCN(C(=O)C4CCCO4)CC3)nc(N)c2cc1OC (configuration not stated)	0	0	0	0	0	-
CC(=O)Nc1sc2c(c1-c1nc3ccccc3s1)CCN(C)C2	-	-	-	-	-	5.36
CC(=O)Nc1sc2c(c1-c1ccc3nc[nH]c3c1)CCNC2	-	-	-	-	-	38
COc1ccc(C(=O)O)cc1COc1ccc(NC(C)=O)cc1	-	0	-	-	-	-
COc1ccc(-c2ccc3ncnc(NCCc4cnc[nH]4)c3c2)cc1OC	-	-	-	-	-	30
CN(C)CCNC(=O)c1ccccc1	0	0	0	0	0	-
O=C(O)c1ccc(-c2ccc(/C=N/Nc3ccc([N+](=O)[O-])cc3)o2)cc1	0	0	?	0	0	84.9
COc1ccc(CCNC(=O)Cn2nc(C)c3c(C)n(-c4ccc(C)cc4)nc3c2=O)c(OC)c1	0	-	-	?	?	48
Cc1ccc(-c2nn(-c3ccccc3)cc2/C=C2\SC(=S)N(CC(=O)O)C2=O)cc1	?	0	0	0	0	-
CC1=C(C(=O)OC(C)C)C(c2ccc(Cl)cc2)n2c(s/c(=C\c3ccc(OCC(=O)O)cc3)c2=O)=N1 (configuration not stated)	6.7µM	-	-	?	0	67
Cc1c(Cl)cccc1NC(=O)Nc1nnc(N(C)C2CCCCC2)s1	-	0	-	0	0	-
O=[N+]([O-])c1ccc(O/N=[N+](\[O-])N2CCN(c3ccccc3)CC2)c([N+](=O)[O-])c1	-	-	-	0	-	-
Cc1c2c(cc3c1[nH]c1ccccc13)C=NCC2	-	-	-	50.1µM	-	37.9
N#C/C(=C\c1ccc(O)c([N+](=O)[O-])c1)c1nc2ccccc2s1	0	0	0	?	0	-
CCOc1ccc(Br)cc1C1=NN(C(C)=O)C(c2ccc([N+](=O)[O-])s2)O1 (configuration not stated)	0	-	-	?	0	6.75
Cc1ccc(N)c(Cl)c1	0	0	0	-	0	-
CN(CC(=O)Nc1ccc(F)cc1)C(=O)c1cc(-c2ccco2)nc2ccccc12	0	-	-	0	-	-
Oc1ccc(CNc2cccnc2)c2cccnc12	-	0	-	-	-	37.9
CCOC(=O)c1c(C)[nH]c(C)c1S(=O)(=O)N1CCC(C(=O)NCc2cccc(C)c2)CC1	-	0	-	0	0	-
CCN1CCN(c2cccc(Nc3nn4c(=O)c5ccccc5nc4s3)c2)CC1	-	-	-	-	-	?
